Bioassay records as filed in PubChem BioAssay.
This is a sample that favours compounds with a hit; in the whole collection about 0.93% have one here.
CDC25B-CDK2 inh: human CDC25B-CDK2/CyclinA binding inhibition; HTRF CDC25B-CDK2/CyclinA binding, anti-His/anti-Flag; stronger effect = higher value; P30305+P24941; 94,000 tested, 0.72% active; z-score (no concentration beside the values); in the data active = z-score above about 3.2
HIV TAR-Tat: HIV-1 TAR-Tat binding disruption; HIV-1 TAR RNA, Tat peptide displacement FRET; stronger effect = higher value; z-score (no concentration beside the values); 100,000 tested, 0.6% active; active = z-score of 3 or more in at least 2 runs
Starred values were filed as active, the others as inactive; . = no result shown.

SMILES	CDC25B-CDK2 inh	HIV TAR-Tat
CCCc1nc(C)cc(N2CCc3ccccc3C2)n1	-0.94	-1.05
O=C(O)c1ccc(CS(=O)c2ccccc2Cl)o1 (stereo unspecified)	.	1.44
Cc1cc2c3c([nH]c2cc1S(=O)(=O)Nc1ccccc1)CCCC3=O	.	-1.3
CC1(C)Cc2c(c(N3CCOCC3)nc3sc4c(N5CCCCC5)ncnc4c23)CO1	-0.87	.
Cc1ccc(OCCOCCOc2ccc(Br)cc2/C=c2\sc3nc4ccccc4n3c2=O)cc1	-4.63	.
O=C1C=C(NCCc2ccccc2)CC(c2ccco2)C1 (stereo unspecified)	-0.39	24*
c1coc(-c2nc3ccccc3nc2-c2ccco2)c1	-0.23	.
O=C1c2ccccc2S(=O)(=O)N1CC(O)COc1ccccc1 (stereo unspecified)	-1.24	.
O=c1[nH]c2cc3c(cc2c(=O)n1Cc1nc(-c2cccc(F)c2)no1)OCO3	.	1
O=C1CC(c2c(F)cccc2Cl)c2cnn(-c3nc4ccccc4s3)c2N1 (stereo unspecified)	.	1.7
O=c1[nH]c2ccc(NCc3ccc(-c4ccc(Cl)cc4)o3)cc2[nH]1	10.3*	-3.11
Cc1ccc(C)c(S(=O)(=O)NCCc2csc3nc(-c4ccc(Cl)cc4)nn23)c1	.	0.37
O=c1c(O)cc([C@H]2Oc3cc(O)cc(O)c3C[C@H]2O)cc2c([C@H]3Oc4cc(O)cc(O)c4C[C@H]3O)cc(O)c(O)c12	.	17.8*
Fc1ccc(CN2CCc3c(Br)cccc3C2)cc1	-0.84	0.92
Fc1cccc(Nc2ncnc3onc(-c4ccc(Cl)cc4)c23)c1	.	17.6*
NS(=O)(=O)c1ccc(Nc2cc(-c3ccco3)cs2)cc1	17.2*	.
COc1ccc(-c2cc(C(=O)OC(C)C)c3cc(Br)ccc3n2)cc1	15.1*	.
Fc1ccc(-c2cn3c(n2)Cc2ccccc2C3)cc1	18*	.
FC(F)(F)c1cccc(-c2ccc(-c3nn4c(-c5ccco5)nnc4s3)o2)c1	1.43	.
CCCc1nn2c(=O)cc(COC(=O)CSc3ccccc3)nc2s1	.	0.8
C[Si](C)(C)OC(=O)/C=C\C(=O)O[Si](C)(C)C	6.07*	.
CC1CCC2C(=O)N(c3ccc(C(=O)OC(C)C(=O)c4ccccc4)cc3)C(=O)C2C1 (stereo unspecified)	-1.91	1.66
O=S(=O)(NC(c1ccccc1)c1ccccc1)c1ccc(-n2cnnn2)cc1	0.76	4.71
O=C(c1cccs1)N1CCN(CCOc2ccccc2)CC1	4.28	.
O=C1CC(c2ccco2)Cc2[nH]c(=O)c(-c3nc(-c4ccc(Oc5ccccc5)cc4)cs3)cc21 (stereo unspecified)	15.9	0.71
SMILES	CDC25B-CDK2 inh	HIV TAR-Tat
O=C(O)c1cccc(Nc2cc(N3CCOCC3)c3noc4c3c2C(=O)c2ccccc2-4)c1	-0.18	7*
O=C(Nc1ccc(Br)cc1)c1ccc(-c2ccc(Cl)c(Cl)c2)o1	-3.11	.
COc1ccc2nc(NC(=O)Nc3cc(Cl)c(OC)cc3OC)sc2c1	1.33	5.27*
COc1cc(-c2nc(-c3ccccc3)c(-c3cccs3)[nH]2)cc(OC)c1O	0.89	.
COc1ccc(CN2CSC3=C(C#N)C(c4cccc(OC)c4)CC(=O)N3C2)cc1 (stereo unspecified)	7.6*	-0.14
CC(=O)Nc1ccc2[nH]c(C)c(C(Nc3ccccn3)c3ccccn3)c2c1 (stereo unspecified)	-0.7	0.5
Nc1ccc2nc(SCC(=O)c3ccc(-c4ccccc4)cc3)sc2c1	16.8*	.
CC(Oc1ccccc1F)C(=O)Nc1onc2c1CCCC2 (stereo unspecified)	0.24	1.45
Cc1occc1-c1nnc(SCC(=O)c2ccc(Cl)cc2)o1	0.95	-2.33
CCOC(=O)c1ncn(-c2ccccc2)n1	-1.87	0.55
Cc1cc2c3c([nH]c2cc1S(=O)(=O)Nc1ccc(S(N)(=O)=O)cc1)CCCC3=O	.	10.8*
Cc1ccc(S(=O)(=O)Nc2cc(Sc3nc4ccccc4[nH]3)c(O)c3ccccc23)cc1	18*	.
CCOc1ccc(-c2cc(C(=O)O)c3cc(Br)ccc3n2)cc1	-2.38	1.9
COc1ccc(-n2c(=O)[nH]c(=O)c3sc(N)nc32)cc1	0.15	7.27*
CCOc1ccc(N2C(=O)c3cccnc3C2Nc2ccc(OC)c(Cl)c2)cc1 (stereo unspecified)	-1.52	1.23
Cn1c(=O)oc2cc(S(=O)(=O)CCC(=O)Nc3ccc(Cl)cc3)ccc21	.	0.89
O=C(CSc1nc2ccccc2c(=O)[nH]1)NC1CCCC1	.	3.21
CC1=C(c2ccccc2)S(=O)(=O)N=C1Nc1cccc(C)n1	-1.42	-0.04
O=C(O)c1ccc2nc3c(nc2c1)-c1cccc2cccc-3c12	-2.6	5.9*
Nc1ccccc1C(=O)NCCCN1CCCCC1	-0.37	.
Cc1ccc([C@@H]2Nc3c(F)cccc3[C@@H]3C=CC[C@@H]32)cc1	-1.75	.
O=C(O)CN(CC(=O)O)S(=O)(=O)c1ccccc1	.	16.5*
COc1cc(C)ccc1OCCSc1nc(-c2cccc(F)c2)nc2cc(=O)[nH]n12	.	-0.26
COc1ccc(N2CSC3=C(C#N)C(c4ccccc4)CC(=O)N3C2)c(OC)c1 (stereo unspecified)	4.28*	-2.01
O=C(NCc1ccco1)C1CCN(c2nc3ccc(Br)cc3s2)CC1	-1.88	3.56
SMILES	CDC25B-CDK2 inh	HIV TAR-Tat
Cc1[nH]ncc1CNC(=O)C1=Cc2cc(Br)ccc2OC1	.	1.39
CC(C)NC(=O)c1ccc2c(c1)CCN2S(C)(=O)=O	-0.84	1.49
CCSc1nnc(NC(=O)Cn2cnc(S(=O)(=O)N3CCCCC3)c2)s1	.	-0.15
Cc1ccc(-c2nnc(C3CCN(S(=O)(=O)c4ccc5nc(-c6ccccc6)[nH]c5c4)CC3)o2)cc1	-1.94	12.7
O=C(CSc1ccsc1[N+](=O)[O-])Nc1cc(F)ccc1F	-4.75	4.19
CCc1noc2nc(C)nc(N3CCCC(C(=O)NC4CC4)C3)c12 (stereo unspecified)	.	3.72
Brc1cccc(C2Nc3cccc4cccc(c34)N2)c1	-0.96	1.61
O=C(O[C@@H]1Cc2c(O)cc(O)cc2O[C@@H]1c1cc(O)c(O)c(O)c1-c1c([C@H]2Oc3cc(O)cc(O)c3C[C@H]2O)cc(O)c(O)c1O)c1cc(O)c(O)c(O)c1	.	4.67*
N#CC1=C2SCN(CCc3ccccc3)CN2C(=O)CC1c1cccs1 (stereo unspecified)	3.74*	-0.38
CC(=O)N1CCc2cc(S(=O)(=O)N3CCc4cc5cccc(C)c5nc43)ccc21	-1.73	-1.21
CN(CC(=O)N1CCc2ccccc2C1)S(=O)(=O)c1ccc2c(c1)CCCC(=O)N2	.	0
CC(=O)N1N=C(CSc2nnc(-c3ccccc3)n2-c2ccccc2)OC1c1ccc(C)o1 (stereo unspecified)	.	0.39
O=C(CN1N=NC2C(=O)N(c3ccc(F)c(F)c3)C(=O)C21)Nc1ccc(Oc2ccccc2)cc1 (stereo unspecified)	.	-1.32
Cc1nn(-c2ccccc2)c(-n2cccc2)c1CNC(=O)Nc1ccc(Br)cc1	.	-1.55
Cc1ccc(S(=O)(=O)c2cnc3ccc(Cl)cc3c2N2CCN(C)CC2)cc1	-1.09	-1.48
Oc1ccccc1CNc1nc2c(s1)CCc1ccccc1-2	-1.46	1.07
Cc1cc(C)c(S(=O)(=O)Nc2cccc(N3CCCS3(=O)=O)c2)cc1C	.	-0.29
Cc1cc(C)cc(OCc2cc(=O)n3oc(C)cc3n2)c1	-0.7	0.64
